HP1b chromo inh: inhibitors of HP1-beta chromodomain binding to methylated histone tails; actives 0.56% (n = 390,000); AlphaScreen HP1-beta / biotin-H3K9me3 peptide binding; P83916; Potency, µM (top dose mostly 114 µM), most hits filed as inhibitors; AID 540317; note: nearly all actives have a fitted effect of over 70% in size
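HP1-beta protein (50 nM final) preincubated 30 min at room temperature with biotinylated H3(1-18)K9me3 peptide (50 nM) in PBS pH 7.4, 0.01% Tween-20, then compound added for 30 min. AlphaScreen streptavidin donor/nickel chelate acceptor beads (10 ug/mL final), 30 min dark, luminescence read.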
G9a inh: G9a (human) methyltransferase inhibition; Q96KQ7; G9a H3K9 monomethylation, AlphaScreen, 2 h; Potency, µM (highest dose often 102 µM), usual class: inhibitors; actives 8.8% (n = 350,000); AID 504332; note: nearly all actives have a fitted effect of over 75% in size
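Signal arises when biotinylated H3K9 peptide, once monomethylated, bridges streptavidin donor and antibody-captured acceptor beads. Enzyme at 20 nM was preincubated 15 min with test compounds; peptide 500 nM and SAM 20 uM then reacted for 2 h.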
PLK1 PBD inh: inhibitors of human PLK1 polo-box domain binding | P53350 | Plk1 PBD binding of FITC phosphopeptide, fluorescence polarization | Potency, µM, hits mostly inhibitors | actives 2.8% (n = 360,000) | AID 720504; note: series mostly up to about 57 µM; nearly all actives have a fitted effect of over 65% in size
Sfp inh: inhibitors of Bacillus subtilis Sfp phosphopantetheinyl transferase | Biochemical Sfp PPTase activity, qHTS | actives 3.5% (n = 310,000) | AID 1490 | Q9F4F7 | Potency, µM, usual class: inhibitors;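 note: the enzyme is Sfp with the accession as filed and its product quenches rhodamine fluorescence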
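Fluorescence-quenching assay with 15 nM Sfp, 5 uM rhodamine-CoA and 12.5 uM BHQ-2-labelled ybbR peptide in pH 7.6 Hepes/MgCl2 buffer. Enzyme was pre-incubated with compound for 15 min at room temperature. Rate was taken from the 30-min fluorescence change (525/598 nm).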
BAZ2B inh: BAZ2B (human) inhibition; Q9UIF8; AlphaScreen BAZ2B-H3K14Ac peptide displacement; Potency, µM (highest dose often 114 µM), usual class: inhibitors; actives 4.4% (n = 360,000); note: nearly all actives have a fitted effect of over 60% in size
Target sequence (Q9UIF8 whole entry, looked up): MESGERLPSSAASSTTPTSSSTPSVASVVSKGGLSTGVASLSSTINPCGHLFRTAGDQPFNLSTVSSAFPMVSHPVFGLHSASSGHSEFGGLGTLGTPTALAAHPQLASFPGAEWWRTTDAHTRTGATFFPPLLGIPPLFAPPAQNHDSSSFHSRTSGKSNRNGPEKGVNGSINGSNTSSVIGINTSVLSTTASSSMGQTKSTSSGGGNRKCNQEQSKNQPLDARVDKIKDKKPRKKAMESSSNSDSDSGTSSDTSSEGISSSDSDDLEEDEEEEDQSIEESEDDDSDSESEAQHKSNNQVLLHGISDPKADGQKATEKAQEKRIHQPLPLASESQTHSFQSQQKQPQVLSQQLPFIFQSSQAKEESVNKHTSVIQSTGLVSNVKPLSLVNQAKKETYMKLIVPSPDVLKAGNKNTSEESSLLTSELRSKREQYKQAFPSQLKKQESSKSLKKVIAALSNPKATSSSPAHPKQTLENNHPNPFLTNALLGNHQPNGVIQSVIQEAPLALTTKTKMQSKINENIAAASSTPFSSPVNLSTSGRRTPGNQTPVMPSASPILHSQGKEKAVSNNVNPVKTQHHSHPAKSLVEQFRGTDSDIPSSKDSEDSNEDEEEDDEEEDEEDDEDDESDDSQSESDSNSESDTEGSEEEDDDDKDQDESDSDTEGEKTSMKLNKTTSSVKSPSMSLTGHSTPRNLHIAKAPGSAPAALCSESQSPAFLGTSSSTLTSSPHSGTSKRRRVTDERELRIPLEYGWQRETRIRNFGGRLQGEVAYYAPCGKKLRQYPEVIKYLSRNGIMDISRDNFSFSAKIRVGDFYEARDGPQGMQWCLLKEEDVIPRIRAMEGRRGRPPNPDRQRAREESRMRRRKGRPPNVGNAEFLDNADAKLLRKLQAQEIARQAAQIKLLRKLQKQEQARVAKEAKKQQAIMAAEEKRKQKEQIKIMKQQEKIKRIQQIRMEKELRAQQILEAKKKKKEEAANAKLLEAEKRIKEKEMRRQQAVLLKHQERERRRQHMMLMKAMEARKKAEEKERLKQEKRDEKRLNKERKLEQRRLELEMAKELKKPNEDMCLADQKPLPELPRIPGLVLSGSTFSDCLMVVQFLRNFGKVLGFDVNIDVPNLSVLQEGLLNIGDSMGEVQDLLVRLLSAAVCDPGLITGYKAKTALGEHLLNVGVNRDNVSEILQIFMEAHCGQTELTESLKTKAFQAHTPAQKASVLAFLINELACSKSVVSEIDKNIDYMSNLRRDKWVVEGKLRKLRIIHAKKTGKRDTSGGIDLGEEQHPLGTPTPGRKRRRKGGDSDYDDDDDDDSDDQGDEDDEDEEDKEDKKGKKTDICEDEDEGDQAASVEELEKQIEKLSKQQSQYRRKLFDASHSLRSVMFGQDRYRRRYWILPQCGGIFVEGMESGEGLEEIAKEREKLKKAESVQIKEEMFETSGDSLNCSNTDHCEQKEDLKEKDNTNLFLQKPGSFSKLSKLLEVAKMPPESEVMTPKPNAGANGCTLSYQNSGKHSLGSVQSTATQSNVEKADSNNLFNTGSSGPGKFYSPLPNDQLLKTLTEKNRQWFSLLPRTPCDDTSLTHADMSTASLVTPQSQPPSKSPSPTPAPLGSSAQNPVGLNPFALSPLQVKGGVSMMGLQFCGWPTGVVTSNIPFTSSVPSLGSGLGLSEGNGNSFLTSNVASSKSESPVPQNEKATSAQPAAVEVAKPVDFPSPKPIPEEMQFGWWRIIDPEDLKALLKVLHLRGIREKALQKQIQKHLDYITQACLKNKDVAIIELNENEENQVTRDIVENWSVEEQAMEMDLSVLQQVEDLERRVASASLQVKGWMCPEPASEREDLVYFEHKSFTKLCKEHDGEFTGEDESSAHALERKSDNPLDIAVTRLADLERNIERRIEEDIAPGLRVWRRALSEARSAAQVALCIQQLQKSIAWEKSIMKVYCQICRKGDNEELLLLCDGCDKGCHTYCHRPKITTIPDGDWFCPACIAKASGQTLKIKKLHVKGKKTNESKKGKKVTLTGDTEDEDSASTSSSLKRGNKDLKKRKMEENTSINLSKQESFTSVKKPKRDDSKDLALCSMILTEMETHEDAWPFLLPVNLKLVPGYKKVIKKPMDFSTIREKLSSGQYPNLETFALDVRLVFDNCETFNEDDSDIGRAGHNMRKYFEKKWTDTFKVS
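Multi-concentration screen (max 110 uM) measuring displacement of acetylated histone H3 peptide from BAZ2B by AlphaScreen, using 50 nM protein, 50 nM peptide and 10 ug/mL streptavidin donor plus Ni-chelate acceptor beads.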
JMJD2A Tudor inh: JMJD2A Tudor domain (human) inhibition; O75164; Potency, µM (highest dose often 114 µM), most hits filed as inhibitors; actives 4.4% (n = 390,000); AlphaScreen JMJD2A-Tudor / H3K4me3 peptide binding; note: nearly all actives have a fitted effect of over 50% in size
A number is an active result; 0 = inactive; ? = inconclusive; - = no result shown; ! = not confirmed by another sample; [ ] = dose if it differs, or a comment. Rows were chosen to be rich in hits. Some 12% of all compounds tested hit in one or more screens of this group. Calls come from the whole dose curve; as a rule, active = well fitted curve in the direction sought with a large enough effect; inconclusive = small, poorly fitted or top-dose-only effect, or another doubt; inactive = no such curve, though single readings can be large; an effect the other way counts as inactive or inconclusive.

SMILES	HP1b chromo inh	G9a inh	PLK1 PBD inh	Sfp inh	BAZ2B inh	JMJD2A Tudor inh
Cc1c2cnn(CC(=O)NC(C)C)c(=O)c2c(C)n1Cc1cccc(Cl)c1	0	0	-	-	0	0
COc1cc(-c2c(C#N)c(N)nc3[nH]c(=S)[nH]c(=O)c23)ccc1O	0	70.8µM	0	0	0	0
O=C(O)c1ccc(Cn2cnc3cccnc32)cc1	0	40µM	0	0	0	0
COc1ccccc1NC(=O)COc1ccc(C(F)(F)F)cc1[N+](=O)[O-]	0	-	26.7µM	-	-	0[11.4 µM]
CC(=O)OC[C@@H]1O[C@H](C/C=N\OCC[C@H]2C=C[C@H](OC(C)=O)[C@@H](COC(C)=O)O2)C=C[C@@H]1OC(C)=O	-	-	-	0	-	-
CCCNC(=O)c1ccccc1NC(=O)c1ccccc1SC	0	25.1µM	0	0	0	0
Cc1ccc(CNC(=O)COC(=O)CCOc2ccc(C)cc2)cc1	0	0	0	-	0	0
CCOC(=O)c1cc(C#N)c(SCC(=O)c2cc(C#N)c(SC)nc2C)nc1C	0	44.7µM	0	15.8µM	0	0
CCOC(=O)c1c(NC(=O)c2cc(C)on2)sc(C)c1C	0	3.16µM	-	-	0	0
Cc1ccc(CCNC(=O)c2sc3nc4n(c(=O)c3c2C)CCC4)cc1	0	0	11µM	0	0	?
CCCCN(CC)CCNC(=O)c1nn(C)c2c1CS(=O)(=O)c1ccccc1-2	0	0	-	-	0	0
Cc1cc(=O)n(Cc2ccccc2)c(O)c1C#N	0	0[0.501 µM]	0	0	?	0
COCC(=O)N1CCC2(CC1)CN(c1ccc(-c3ccccc3)cc1)C2	-	0[12.7 µM]	-	0	-	-
CCOc1ccc2[nH]c3c(c2c1)CNCC3	0	70.8µM	0	0	0	?
O=C(Cc1ccc(Cl)cc1)Nc1cc(S(=O)(=O)N2CCOCC2)ccc1N1CCCC1	0	44.7µM	0	0	0	0[11.4 µM]
O=C(O)CCCNC(=O)/C=C/c1ccco1	35µM	-	?	13µM	13µM	7.9µM
Cc1ccccc1OC[C@H](O)CO	-	0[21.5 µM]	-	0	-	-
COc1ccc(N2CCN(C(=O)CSc3ncccc3-c3nc4ccccc4[nH]3)CC2)cc1	0	25.1µM	0	0	?	?
CCOC(=O)c1c(NC(=O)CSc2nnc(-c3ccncc3)n2Cc2ccco2)sc(C(C)=O)c1C	0	-	0	-	-	0
COC(=O)N1C(c2ccccc2)=Cc2ccccc2C1CC(C)=O (centres undefined)	-	-	-	0	-	-
CCSC1=NC(=O)/C(=C2/C=Cc3ccccc3N2CC)S1	?	?	0	?	7.1µM	28µM
Cc1cccnc1NC(N)=S	0	0	0	0	0	0
COc1ccc(CNC(=O)CSc2nc(SC)ns2)cc1	0	45µM	0	0	0	0
CCOc1ccc2oc(C(=O)N(C)CC(=O)Nc3ccc(OCC)c(OCC)c3)c(C)c2c1	0	56µM	0	-	0	0
CC(C)(C)C1C/C(=C/c2ccccn2)C(=O)/C(=C/c2ccccn2)C1 (centres undefined)	0	?	?	?	?	0[11.4 µM]
SMILES	HP1b chromo inh	G9a inh	PLK1 PBD inh	Sfp inh	BAZ2B inh	JMJD2A Tudor inh
O=C(CSc1nc2ccccc2[nH]1)N1CCN(c2ccccc2)CC1	0	?	0	0	0	0
COC(=O)Cc1c(C)c2ccc(OCc3nn[nH]n3)cc2oc1=O	0	?	0	0	0	0
CC(=O)n1nc(-c2ccco2)nc1N	0	0	0	0	0	0
COc1ccc(/C=C2\SC(=S)N(CCC(=O)Nc3cccc(O)c3)C2=O)cc1	0	-	0	0	0	0
Cc1ccc(CNC(=O)c2cccc(NC(=O)N3CCSc4ncccc43)c2)cc1	0	0	-	-	0	0
COc1ccc(N2CCN(CCCn3ccc(NC(=O)OCc4ccccc4)nc3=O)CC2)cc1	-	-	0	-	-	-
CCOC(=O)[C@]12CCCC=C1N(Cc1ccc(Cl)cc1Cl)C(=O)[C@H](CC(=O)NCC13CC4CC(CC(C4)C1)C3)C2	-	-	0	-	-	-
Cc1cccnc1NC(=S)Nc1ccc(Cl)c(Cl)c1	0	0	0	14µM	0	0
O=C(CCCSc1ccc(Cl)cc1)Nc1cc(S(=O)(=O)N2CCOCC2)ccc1O	?	?	3.36µM	-	?	56.2µM
O=C(CCNc1ccccc1)c1cccc([N+](=O)[O-])c1	0	17.8µM	?	0	?	?
O=C(CSc1ccccn1)Nc1ccc(Cl)cn1	0	0	24µM	0	0	0
Fc1ccc(N2CCN(C3=Nc4cccc5cccc3c45)CC2)cc1	?	40µM	0	0	35µM	25µM
C=CCn1c(C)cc(C(=O)COC(=O)c2ccc3c(c2)NC(=O)CS3)c1C	?	20µM	?	56.2µM	?	?
COc1ccc(CNc2ncncc2-c2c(C)noc2C)c(OC)c1	-	0[0.501 µM]	-	0	-	-
C=CCN1C(=O)[C@@H]2Cc3c([nH]c4ccccc34)C(c3ccc(O)cc3)N2C1=S (some centres undefined)	0	44.7µM	0	0	?	?
COc1ccc(OC)c(Cc2nnc(CCC(=O)NC(C3CC3)C3CC3)o2)c1	0	0	0	0	0	0
Cc1cc(-c2ccc(N=Nc3ccc4c(S(=O)(=O)O)cc(S(=O)(=O)O)c(N)c4c3O)c(C)c2)ccc1N=Nc1ccc2c(S(=O)(=O)O)cc(S(=O)(=O)O)c(N)c2c1O	-	?	-	10µM!	-	-
Cc1ccsc1/C=N/n1c(COc2ccccc2)n[nH]c1=S	0	0.89µM	?	0	0	?
CN(C)CCCN1c2ccccc2Sc2ccc(C(F)(F)F)cc21	0	0	0	0	31.6µM	?
COc1ccc(-c2nc(SCC(=O)Nc3ccc4c(c3)OCO4)c(-c3ccc(OC)cc3)[nH]2)cc1	0	13µM	-	-	79µM	?
CC(=O)C1=C(O)C(=O)OC1c1ccc(Cl)cc1 (centres undefined)	0	50µM	0	0	0	14µM
O=C(CCc1c[nH]c2ccccc12)OCC(=O)N1CCN(S(=O)(=O)c2ccccc2)CC1	0	0	0	-	0	0
CCN1CCN(c2ccc(S(=O)(=O)N3CCCCC3)cc2NC(=O)c2ccc(F)cc2)CC1	0	10µM	0	0	0	?
CNc1ncncc1-c1c(C)noc1C	-	0[0.501 µM]	-	0	-	-
Cc1noc(C)c1C(=O)OCC(=O)Nc1ccc(C(N)=O)cc1	0	0	0	0	0	0
Cc1[nH]c2ccccc2c1-c1csc(NC(=O)CSCCO)n1	0	71µM	0	0	?	?
Cc1cccc(NC(=O)c2ccc(S(=O)(=O)N3CC(C)OC(C)C3)cc2)n1 (centres undefined)	0	0	0	-	0	0
Cc1ccc(S(=O)(=O)NNC(=O)c2ccc(O)cc2)cc1	0	?	0	?	0	0
COc1ccccc1CNc1ccc([N+](=O)[O-])cc1C	0	-	?	0	?	0

High-throughput results (PubChem BioAssay)
